Assay outcomes deposited in PubChem by The Scripps Research Institute Molecular Screening Center.
The list is not random: actives were taken first. Their share in the collection is about 2.3%.
M1 ag parental: counter-screen for M1 agonists: effect in parental CHO-K1 cells | Fluo-8 calcium fluorescence; scaled to maximal ATP response, vehicle zero | activation, % at 3 µM | hit rate 0.48% among 360,000 | AID 602248, 2012; in the data active = activation above about 15%;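 note: untransfected CHO-K1 host cells lacking M1 receptor as counterscreen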
CHO-K1 Ca antag: counter-screen for M1 antagonists: effect in parental CHO-K1 cells; ATP-induced calcium, Fluo-8 fluorescence; inhibition, % at 3 µM; hit rate 0.6% among 360,000; AID 602250;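 active = inhibition above a per-plate cutoff, the plate's mean sample inhibition plus 3 SD, cut at about 24% in these data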;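 note: 0% = DMSO plus EC80 ATP and 100% = DMSO alone without ATP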
M1 ag: human M1 muscarinic receptor agonists, primary screen, Fluo-8 calcium fluorescence, CHO-K1 cells, HTS; CHO-K1 hM1, agonist mode; 0% DMSO, 100% acetylcholine EC100; activation, % at 3 µM; hit rate 0.33% among 360,000; AID 588814, 2011;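 active = activation above the run's mean compound activation plus 3 SD, cut at about 16% in these data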;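 note: peak over basal fluorescence ratio within a 140 s kinetic read after compound addition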
Target sequence (P11229 whole entry, looked up): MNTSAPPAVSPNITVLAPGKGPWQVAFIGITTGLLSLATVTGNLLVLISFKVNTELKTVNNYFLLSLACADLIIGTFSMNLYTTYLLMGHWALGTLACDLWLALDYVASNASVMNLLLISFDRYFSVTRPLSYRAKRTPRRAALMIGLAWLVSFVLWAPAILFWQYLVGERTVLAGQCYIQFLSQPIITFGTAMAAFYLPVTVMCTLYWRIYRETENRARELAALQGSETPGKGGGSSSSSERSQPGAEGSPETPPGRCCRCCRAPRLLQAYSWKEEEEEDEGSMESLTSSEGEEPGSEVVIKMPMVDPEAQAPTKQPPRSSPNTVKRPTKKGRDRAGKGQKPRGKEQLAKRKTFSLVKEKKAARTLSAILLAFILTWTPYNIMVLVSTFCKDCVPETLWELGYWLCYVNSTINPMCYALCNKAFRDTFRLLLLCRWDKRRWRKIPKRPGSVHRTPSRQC
CHRM1 PAM: human M1 muscarinic receptor positive allosteric modulators, primary screen, CHO-K1 cells, Fluo-8 calcium fluorescence, 1536-well; AID 588819, 2011; Muscarinic acetylcholine receptor M1 (Homo sapiens), P11229; CHO-K1 hM1, ACh EC20; 0% = ACh EC20, 100% = maximal ACh; hit rate 0.088% among 360,000; activation, % at 3 µM; in the data active = activation above about 19%, passing the limit was not always enough
CHO-K1 Ca PAM: nonselective calcium activators in parental CHO-K1 cells, primary screen, counter-screen for M1 PAM project, cell-based, Fluo-8 calcium fluorescence, full deck, 1536-well; ATP EC20; 0% at ATP EC20, 100% at ATP max; activation, % at 3 µM; hit rate 0.02% among 360,000;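 active = activation above the run cutoff, the mean activation of all test compounds plus 3 SD, cut at about 40% in these data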;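 note: peak over basal fluorescence ratio in a 140 s read after ATP addition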
CHRM1 antagonist: human M1 muscarinic receptor antagonists, primary screen, CHO-K1 cells, Fluo-8 calcium fluorescence, 1536-well | Muscarinic acetylcholine receptor M1 (Homo sapiens), P11229 | CHO-K1 hM1, ACh EC80 antagonist | inhibition, % at 3 µM | hit rate 1.3% among 360,000;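 active = percent inhibition above its own plate's cutoff, namely the mean of that plate's compound wells plus 3 SD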;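 note: peak over basal fluorescence ratio during 140 s after agonist addition; 0% = ACh EC80 plus DMSO and 100% = DMSO alone without agonist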
* hit, by the source's call; . = no result given.

SMILES	M1 ag parental	CHO-K1 Ca antag	M1 ag	CHRM1 PAM	CHO-K1 Ca PAM	CHRM1 antagonist
Cc1ccc(Cl)cc1N1CCN(C(=O)CCS(=O)(=O)c2ccc3c(c2)NC(=O)CO3)CC1	15*	5	5	-19	-17	37*
O=C(O)c1cc([N+](=O)[O-])ccc1NCCCc1ccccc1	1	7	18*	-2	2	-24
NCC(O)CN(c1ccccc1)c1ccccc1 (stereo not given)	0	12	-5	-4	-9	7
Cc1ccc(CN(C(=O)COc2cccc(C)c2C)C2CCS(=O)(=O)C2)o1 (stereo not given)	1	-12	-4	4	7	-3
O=S(=O)(c1ccc(NC(=S)NCc2cccnc2)cc1)N1CCCCC1	10	3	4	-17	-6	44*
CN(CC(=O)Nc1c(Cl)cccc1Cl)C(=O)C1CCN(C(=O)Nc2ccccc2)CC1	1	-2	-1	7	8	-12
Cc1ccc(-n2nc(C)c3c2OC(N)=C(C#N)C3c2ccc(C)o2)cc1 (stereo not given)	0	-2	-1	-5	-7	-3
CS(=O)(=O)N1CCC(C(=O)N2CCN(c3ccccc3F)CC2)CC1	17*	-1	-7	11	19	-7
CC(=O)N1c2ccc(S(=O)(=O)N3CCC(C(=O)N4CCC(C)CC4)CC3)cc2CC1C (stereo not given)	2	-17	-4	4	8	-9
CNc1snc(C)c1C(=O)OCC(=O)c1ccc(Cl)cc1	12	16	-1	-15	-8	35*
CCCCN1C(=O)/C(=C/C=C2/CC(C)(C)CN2C)SC1=S	38*	28*	31*	-18	2	36*
CC1CCCN1CC#CC(O)(c1ccccc1)c1ccccc1 (stereo not given)	0	-6	-9	-28	6	100*
CCOC(=O)N1CCN(C(=S)Nc2ccccc2C(C)C)CC1	0	4	10	-7	-10	17
CC(C)C(NC(=O)c1c(F)cccc1F)C(=O)N1CCN(S(=O)(=O)/C=C/c2ccccc2)CC1 (stereo not given)	0	-13	-8	0	6	-6
CS(=O)(=O)c1ccc(NC(=O)CCCc2nc3ccccc3c(=O)[nH]2)cc1	1	5	0	13	10	-7
CC1/C(=N/O)CC(c2ccccc2)NC1c1ccccc1 (stereo not given)	0	-5	-12	-13	-6	15
Cc1ccc(N2CC(C(=O)OCC(=O)Nc3cccc(Cl)c3C)CC2=O)cc1 (stereo not given)	0	-4	-5	6	6	-14
Cc1c(C(=O)Nc2ccccc2)c2ccc(C(F)(F)F)cc2n1O	13	2	2	-5	-6	10
Cc1nnc(SCc2cc(=O)n3[nH]cnc3n2)s1	0	25*	-2	-6	-7	11
Clc1ccc(OCCCN2CCCC2)cc1Cl	8	15	-6	-21	0	38*
COc1ccc(C(=O)CSc2nnc(CN3CCCCC3)n2-c2ccc(F)cc2)cc1	20*	-7	17*	5	27	-3
COc1ccccc1S(=O)(=O)N(C)C[C@@H]1Oc2cc(C#CCC(C)C)ccc2S(=O)(=O)N([C@H](C)CO)C[C@@H]1C	0	34*	-2	1	-11	-3
O=C(COc1ccc(Br)cc1)N(Cc1nnc(-c2ccccc2Cl)o1)C1CC1	5	-6	-5	-23	7	37*
Cc1ccc(S(=O)(=O)N2CCC[C@H]2C(=O)OCC(=O)N2CCc3ccccc32)cc1	-1	-17	-4	7	25	-17
O[Si](CCCN1CCCCC1)(c1ccc(F)cc1)C1CCCCC1 (stereo not given)	2	-1	-6	-26	15	97*
SMILES	M1 ag parental	CHO-K1 Ca antag	M1 ag	CHRM1 PAM	CHO-K1 Ca PAM	CHRM1 antagonist
Cc1ccc(C(=O)N2CCC(C(=O)c3ccc(F)cc3)CC2)cc1	2	-2	-2	3	-8	1
COc1ccc(S(=O)(=O)N2CCCC2CNC(=O)C(=O)NCc2ccccn2)cc1 (stereo not given)	0	8	-1	14	4	-14
O=C(c1ccc(OC2CCN(CCc3ccccc3)CC2)cc1)N1CCC[C@H]1CO	1	-3	-6	-3	7	-4
CCCCCC(=C/c1ccccc1)/C=N/Nc1ccc(S(=O)(=O)N2CCOCC2)cc1[N+](=O)[O-]	0	-8	-2	4	6	-11
O=C(Nc1cccc(-c2nc3ccccc3[nH]2)c1)c1cccc(NC(=O)c2ccco2)c1	8	-31	-3	-14	8	37*
COc1ccc(N2CCN(C(=O)c3cc(S(=O)(=O)N4CCCCCC4)ccc3OC)CC2)cc1	4	3	1	-2	-33	6
CCCCCCCCCCn1ccc(=N)cc1	0	7	-8	-25	2	63*
COc1ccc(N2CCN(C(CNC(=O)CC(C)(C)C)c3ccc4c(c3)OCO4)CC2)cc1 (stereo not given)	1	-15	-13	-38	-16	31*
CCc1nc2c(OCCOc3ccccc3)cccn2c1N(C)C(=O)c1ccc(C)cc1	0	-1	-9	-32	-10	44*
C/C(CC(=O)Nc1ccc(N(C)C)cc1)=N\NC(=O)c1ccc([N+](=O)[O-])cc1	0	10	-3	6	-21	-8
COc1cccc(N(C(=O)c2ccco2)C(C(=O)NC2CCCC2)c2cccnc2)c1 (stereo not given)	0	24*	0	-3	-7	15
COc1cc(NC(=O)C/C(C)=N/NC(=O)C(=O)NCCO)c(OC)cc1Cl	0	55*	-7	8	-15	-6
COCCN1C(=O)COc2ccccc2C1C(=O)NCc1ccccc1 (stereo not given)	1	-18	.	.	8	.
